Where a name gives a salt, the structure may show the parent alone.
What follows are compounds tested on Danio rerio Tg(wt1b:EGFP) embryo, pronephros (assay: fraction of imaged embryos annotated as normal kidney; higher = less nephrotoxic; extreme values may be limits of the assay). Conditions: 25 µM; exposure: 24-48 hpf.
Procedure, shortened: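 Dechorionated Tg(wt1b:EGFP) zebrafish embryos were incubated with 25 μM compound in 0.5% DMSO, 5 mM HEPES-buffered E3 and 0.003% PTU from 24 to 48 hpf at 28.5°C. Pronephroi were then imaged by widefield fluorescence, and the fraction of embryos per treatment assigned by hand to the normal-kidney category is given.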

Compound | fraction of imaged embryos annotated as normal kidney
CC(C)(Oc1ccc(Cl)cc1)C(=O)O [Clofibric acid] | 0.667
Cc1scc2c1N(C(=O)CN1CCN(C)CC1)c1ccccc1NC2=O [Telenzepine dihydrochloride] | 1
Nc1nc2[nH]cc(CCc3ccc(C(=O)N[C@@H](CCC(=O)O)C(=O)O)cc3)c2c(=O)[nH]1 [Pemetrexed disodium] | 0.833
CCCCCCC[N+](CC)(CC)CCCCc1ccc(Cl)cc1 [Clofilium tosylate] | 0.583
NC[C@H]1O[C@H](O[C@H]2[C@H](O)[C@@H](O[C@H]3O[C@H](CO)[C@@H](O)[C@H](N)[C@H]3O)[C@H](N)C[C@@H]2N)[C@H](N)C[C@@H]1O [Tobramycin] | 0.583
Clc1ccc(CSC(Cn2ccnc2)c2ccc(Cl)cc2Cl)cc1 (stereo unspecified) [Sulconazole nitrate] | 0.25
CC1(C)S[C@@H]2[C@H](NC(=O)Cc3ccccc3)C(=O)N2[C@H]1C(=O)O [Benzylpenicillin sodium] | 0.833
CC(C)(O/N=C(\C(=O)N[C@@H]1C(=O)N2C(C(=O)[O-])=C(C[n+]3ccccc3)CS[C@H]12)c1csc(N)n1)C(=O)O [Ceftazidime pentahydrate] | 1
CCOC(=O)C1=C[C@]2(CC)CCCN3CCc4c(n1c1ccccc41)[C@@H]32 [Vinpocetine] | 0.909
COc1ccc(Cl)cc1C(=O)NCCc1ccc(S(=O)(=O)NC(=O)NC2CCCCC2)cc1 [Glibenclamide] | 0.818
CC(=O)c1ccc(S(=O)(=O)NC(=O)NC2CCCCC2)cc1 [Acetohexamide] | 0.833
